Molecules are shown by their SMILES. Results filed as inconclusive are left out. Where a call stands in place of a potency, no number is given. Active and inactive are the calls of the source. Calls follow the shape of the dose curve; as a rule, active = well fitted inhibition curve with a large enough effect; inconclusive = small, poorly fitted or top-dose-only effect, or effect the other way; inactive = flat fitted curve, though single readings scatter.
Potency is read from the fitted curve at half-maximal effect.

Ubiquitin carboxyl-terminal hydrolase 2 (Homo sapiens), sequence (O75604 whole entry, looked up): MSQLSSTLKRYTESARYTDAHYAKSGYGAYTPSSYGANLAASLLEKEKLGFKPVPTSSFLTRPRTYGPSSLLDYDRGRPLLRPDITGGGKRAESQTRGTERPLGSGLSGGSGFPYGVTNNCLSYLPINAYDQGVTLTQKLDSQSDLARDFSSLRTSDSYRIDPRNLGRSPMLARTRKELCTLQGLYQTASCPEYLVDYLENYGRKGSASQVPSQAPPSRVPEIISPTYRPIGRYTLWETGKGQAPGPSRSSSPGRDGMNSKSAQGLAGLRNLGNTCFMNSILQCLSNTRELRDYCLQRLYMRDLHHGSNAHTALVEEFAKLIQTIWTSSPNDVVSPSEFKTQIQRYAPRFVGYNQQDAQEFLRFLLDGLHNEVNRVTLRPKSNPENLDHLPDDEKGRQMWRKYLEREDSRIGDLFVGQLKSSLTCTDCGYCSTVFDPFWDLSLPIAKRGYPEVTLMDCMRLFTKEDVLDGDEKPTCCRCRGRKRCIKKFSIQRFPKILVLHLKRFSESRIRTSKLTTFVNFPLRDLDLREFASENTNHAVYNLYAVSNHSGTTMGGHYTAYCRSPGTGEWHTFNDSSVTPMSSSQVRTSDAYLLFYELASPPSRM

The assay has as its target Ubiquitin carboxyl-terminal hydrolase 2 (Homo sapiens) (UniProt O75604). Put plainly: Confirmation Assay for Inhibitors of Ubiquitin-specific Protease USP2a Using CHOP2 as the Reporter. Also: nearly all actives have a fitted effect of over 55% in size. The settings on record: USP2 core, Ub-CHOP2 coupled reporter fluorescence; series mostly up to 38.3 µM. Summed up:
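USP2 core (10 nM final) was preincubated with compound for 30 min at RT in Tris-HCl pH 8.0, CaCl2, beta-mercaptoethanol, CHAPS. Ub-CHOP2 and reporter substrate (25 nM final each) were added, and fluorescence (Ex 485/Em 531 nm) was read after 60 min.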
For the molecule `Cc1ccc2oc(=O)c3cnn(CC(=O)NCCCOC(C)C)c3c2c1`, the Potency result was “inactive”. The result for `CC(=O)Nc1cc[n+](CC(=O)c2ccc(Cl)cc2)cc1` reads “inactive”; that for `O=C(CSc1nc(N2CCCCC2)nc(N2CCCCC2)n1)N1CCN(c2ccccc2)CC1`, “inactive”; that for `CC(C)(C)c1cc(Br)ccc1OCC(=O)Nc1ncn[nH]1`, “inactive”.

As for `C#CCOCCOCCOCCNc1nc(N2CCN(C(=O)CCCCCCCCCCNC(=O)[C@@H](CCSC)n3cc(CCO)nn3)CC2)nc(N2CCN(C(=O)CCCCCCCCCCNC(=O)[C@H](CCCN=C(N)N)n3cc(C[C@@H](C)CC)nn3)CC2)n1`, the Potency was 13.1 µM (active). The value for `Cc1ccc(C)n1NC(=O)c1ccccc1O` was “inactive”; that for `CCn1c(=O)c(C(=O)Nc2ccccc2S(N)(=O)=O)c(O)c2ccccc21` was 13.1 µM (active); that for `Cc1ccc(C(=O)CSc2nnc(CNc3nc(-c4ccccc4)cs3)n2C)cc1` was “inactive”.

As to `COc1ccc(/C=C(\NC(=O)c2ccc(OC)c(OC)c2)C(=O)N2CCN(C)CC2)cc1`, the Potency entry was “inactive”. Turning to `Cc1ccc(C)c(S(=O)(=O)c2c(N)n(/N=C/c3ccco3)c3nc4ccccc4nc23)c1`, the Potency result was “inactive”. The result for `CCOC(=O)C1CCCN(C(=O)c2cc(-c3ccco3)nc3ccccc23)C1` (centres undefined) reads 18.5 µM (active); that for `CNc1sc(C(=O)c2ccc(F)cc2)c(N)c1-c1nc2ccccc2s1`, “inactive”. In the case of `CCN=C1SC(C(=O)Nc2cccc(OCC)c2)CC(=O)N1CC` (centres undefined), the Potency result is “inactive”. The result for `CCc1cc(C(=O)N=Nc2c(O)[nH]c3ccc([N+](=O)[O-])cc23)c2ccccc2n1` reads 14.7 µM (active); that for `COc1ccccc1C(=O)n1nc(-c2cccnc2)nc1NCc1ccccc1`, 5.85 µM (active); that for `O=C(NC1CCCCC1)C(c1ccco1)N(Cc1ccco1)C(=O)c1ccco1` (centres undefined), “inactive”.

For `CC1(C)CC(=O)C2=C(C1)NCN(CCCN1CCOCC1)C2`, the Potency result was “inactive”. The result for `CC(=O)c1c(N2CCCC2)[nH]c(-c2ccccc2)nc1=S` reads “inactive”; that for `CNc1nc(OCCNC(=O)Nc2ccccc2)nc(N2CCOCC2)n1`, “inactive”.

`Cc1cc(C)n(C(=O)c2cccc(S(=O)(=O)N3CCCC3)c2)n1`: the Potency entry is “inactive”. The result for `O=C(NC12CC3CC(CC(C3)C1)C2)C1=COCCO1` reads “inactive”; that for `CCC(C(=O)NCc1ccccc1OC)n1nc(C)n2c(cc3occc32)c1=O` (centres undefined), “inactive”; that for `O=S(=O)(c1cc(Cl)ccc1Cl)N1CCNCC1`, “inactive”. The value for `CCCCCCCCCCOC(=O)Cn1c(COc2ccc(Cl)cc2)[n+](C)c2ccccc21` was 18.5 µM (active); that for `Cc1ccc(N2CN=c3s/c(=C\c4cccnc4)c(=O)n3C2)cc1` was “inactive”. Turning to `O=C(NN=Cc1ccc(N2CCOCC2)s1)c1ccc([N+](=O)[O-])cc1`, the Potency entry is “inactive”. The value for `COc1ccccc1N1CCN(c2cc(C)nc3nc(C)nn23)CC1` was “inactive”; that for `CCn1nc(C(=O)N[C@@H](CCSC)c2nc3ccccc3[nH]2)c2ccccc2c1=O` was “inactive”.

With `Cc1onc(-c2ccccc2)c1C(=O)N1CCN(C)CC1`, the Potency result was “inactive”.

With `CC(=O)c1ccc(Nc2ncnc3c2oc2ccccc23)cc1`, the Potency entry is “inactive”.

In the case of `CCN(CC)CCNc1nc(-c2ccccc2)c2c(c1C#N)CC(C)(C)OC2`, the Potency entry was “inactive”.

Regarding `CSc1ncccc1C(=O)OCC(=O)N1CCOCC1`, the Potency entry is “inactive”. The result for `C=CCn1c(N)c(C(=O)NCc2cccnc2)sc1=S` reads “inactive”.

Consider `O=S(=O)(Nc1cccc(-c2cn3c(n2)SCC3)c1)c1ccc(F)cc1F`, for which the Potency entry was “inactive”. The result for `O=C1c2ccccc2C(=O)N1CCCCn1c(=O)oc2ccccc21` reads “inactive”; that for `CC(=O)C1=C(O)C(=O)N(c2nnn(C)n2)C1c1cccs1` (centres undefined), “inactive”; that for `CCC(CO)Nc1nc(CN2CCCCC2)nc2scc(-c3ccccc3)c12` (centres undefined), “inactive”. In the case of `O=C(CC(C(=O)O)C1CCCO1)NCCc1ccc2c(c1)OCO2` (centres undefined), the Potency entry was “inactive”. The value for `CCOC(=O)CN1C(=O)S/C(=C/c2ccc(O)c([N+](=O)[O-])c2)C1=O` was “inactive”.

Values taken from PubChem BioAssay AID493168 (National Center for Advancing Translational Sciences (NCATS), 2011).
